Only some compounds are listed: those with a hit (about 11% of all), similar ones and a draw of the others.
NS1 inh: influenza NS1 inhibition; Potency, µM (doses to about 46.1 µM); 270,000 tested, 0.4% active; AID 2326; calls by dose curve; note: actives are rising curves; nearly all actives have a fitted effect of over 50% in size
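S. cerevisiae expressing influenza A NS1, grown in glucose, washed, then diluted 1:100 into pH 6.0 -URA galactose medium with 23 nl compound. Growth recovery read as OD600; NS1-free strain serves as control.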
VACV Venus inh: vaccinia inhibition (Venus reporter). 330,000 tested, 0.46% active. AID 720580. Potency, µM (doses to about 36.5 µM), usual class: inhibitors. Vaccinia virus Venus reporter expression, fluorescence; calls by dose curve; tested in A549 cells; note: nearly all actives have a fitted effect of over 30% in size
Vaccinia mCherry: vaccinia inhibition (mCherry reporter) | Potency, µM (top dose mostly 36.5 µM), usual class: inhibitors | 310,000 tested, 0.63% active | Vaccinia virus mCherry reporter infection, fluorescence; calls by dose curve; tested in A549 cells; note: nearly all actives have a fitted effect of over 35% in size
HCV inh: HCV inhibition. 340,000 tested, 3.4% active. AID 651820. Potency, µM (series often up to 41.8 µM), hits mostly inhibitors. Huh7.5.1 HCVcc-Cre infection, luciferase reporter, 44 h
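HCVcc-Cre virus at an moi near 0.5 was added right after compound to cells cultured 4 h from seeding (1,000 cells/well). Luciferase activity was determined 44 h later, 15 min after substrate addition at RT.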
Pf growth 96h: P. falciparum growth inhibition at 96 hour, primary screen for plastid delayed-death inhibitors. 320,000 tested, 6.9% active. Potency, µM (titrated, usually from 28.7 µM), usual class: inhibitors. P. falciparum luciferase reporter growth, 96 h. AID 504834
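Delayed-death screen, second-generation endpoint: infected erythrocytes, 2% hematocrit, 0.05% parasitemia final; 96 hours at 37 C, 5% CO2; luciferase detection reagent; luminescence decrease equals reduced growth.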
Pf growth 48h: P. falciparum growth inhibition at 48 hours (one generation); Potency, µM (highest dose often 28.7 µM), most hits filed as inhibitors; P. falciparum luciferase growth in erythrocytes, 48 h; 310,000 tested, 5.9% active
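Cell-based growth assay: transgenic P. falciparum expressing firefly luciferase, cultured in red cells within RPMI 1640 containing 0.5% w/v Albumax, 24 mM bicarbonate and gentamycin. A drop in luciferase activity indicates inhibition.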
Of the large screens only hits and unclear results are named; the others gave an inactive call; ! = not active in a repeat. Unless noted, calls come from the whole dose curve; as a rule, active = well fitted inhibition curve with a large enough effect; inconclusive = small, poorly fitted or top-dose-only effect, or another doubt; inactive = no such curve, though single readings can be large or run the other way.

CN1CCN(CCCN2c3ccccc3Sc3ccc(Cl)cc32)CC1	VACV Venus inh 11µM, Vaccinia mCherry 11µM!, HCV inh inconclusive, Pf growth 96h 9.3µM, Pf growth 48h 9.3µM
COc1ccccc1N(C(=O)CNS(=O)(=O)c1ccccc1)C(C(=O)NCc1ccco1)C(C)C (stereo not drawn)	Pf growth 96h 5.22µM, Pf growth 48h inconclusive
c1ccc(-c2nnc3ccc(N4CCCC4)nn23)cc1	VACV Venus inh inconclusive, HCV inh inconclusive, Pf growth 96h 1µM
COc1cccc(N(C(=O)C2CSC(=O)C2)C(C(=O)NC(C)(C)C)c2ccncc2)c1 (stereo not drawn)	none
COc1ccc2[nH]c3c(c2c1)CCN1C(=O)C(CC(=O)NCCCN(C)C)C[C@H](C(=O)N(C(C)C)C(C)C)[C@@]31C (stereo partly drawn)	none (no result: NS1 inh, Pf growth 96h, Pf growth 48h)
Cc1ccc(S(=O)(=O)Nc2ccc(C(=O)N3CCCC3)cc2)cc1	Pf growth 96h inconclusive
Cc1n[nH]c(=S)n1-c1ccc(Cl)cc1	Pf growth 96h 5.9µM
COC(c1ccccc1)c1nnc(CCC(=O)NCc2ccc3ncccc3c2)o1 (stereo not drawn)	none
CCN1C(=O)[C@H]2[C@@H](c3ccc(-c4ccc5c(c4)OCO5)cc3)N3CCC[C@@]3(C(=O)OC)[C@H]2C1=O	Pf growth 48h inconclusive (no result: NS1 inh)
CC(=O)Oc1cc(O)c2c(=O)c(OC(C)=O)c(-c3ccc(OC(C)=O)c(OC(C)=O)c3)oc2c1	HCV inh inconclusive (no result: NS1 inh, Pf growth 96h, Pf growth 48h)
CCC1=NN(C(=O)c2ccc(Cl)cc2)C(O)(c2ccccc2)C1 (stereo not drawn)	Pf growth 96h 3.3µM, Pf growth 48h inconclusive (no result: VACV Venus inh, Vaccinia mCherry)
Cc1cc2ncn(C(=O)c3ccc4c(c3)OCO4)c2cc1C	Pf growth 96h 2.9µM (no result: Vaccinia mCherry)
Cc1ccc(CNS(=O)(=O)c2ccc(N3CCCCS3(=O)=O)cc2)cc1	none (no result: NS1 inh, HCV inh, Pf growth 96h, Pf growth 48h)
CN1CCN(CCC(=O)N2c3ccccc3Sc3ccc(C(F)(F)F)cc32)CC1	HCV inh 5.6µM, Pf growth 96h 11µM, Pf growth 48h inconclusive
CCN(CC)C(=O)c1ccc(NC(=O)c2ccc(-c3nn(C)c(=O)c4ccccc34)cc2)cc1	Pf growth 96h 10µM
O=S(=O)(c1ccccc1)c1ncc(C(F)(F)F)cc1Cl	HCV inh inconclusive, Pf growth 96h inconclusive, Pf growth 48h 10.4µM (no result: NS1 inh)
CCN1C(=O)[C@@H]2[C@@H](c3ccc(-c4ccc5c(c4)OCO5)cc3)N3CCCC[C@@]3(C(=O)OC)[C@@H]2C1=O	HCV inh inconclusive, Pf growth 96h 13µM, Pf growth 48h inconclusive (no result: NS1 inh)
CCOc1ccc2oc(C(=O)OCC(=O)N3C(C)CCCC3C)c(C)c2c1 (stereo not drawn)	HCV inh 12.6µM, Pf growth 96h inconclusive, Pf growth 48h inconclusive (no result: NS1 inh, VACV Venus inh, Vaccinia mCherry)
CCN(CC)CCn1c(=N)n(CCOc2ccccc2)c2ccccc21	HCV inh 10µM, Pf growth 96h 8.3µM (no result: VACV Venus inh, Vaccinia mCherry, Pf growth 48h)
Cc1cc(C)c(C)c(S(=O)(=O)Nc2ccccc2C(=O)NN2CCOCC2)c1C	none (no result: NS1 inh, Pf growth 96h, Pf growth 48h)
Cc1ccc(/C=N/Nc2nnc(Cl)c3ccccc23)cc1	none
Cc1nnc(SCC(=O)N2c3ccccc3C(C)(c3ccccc3)CC2(C)C)s1 (stereo not drawn)	VACV Venus inh inconclusive, Vaccinia mCherry inconclusive, HCV inh inconclusive, Pf growth 96h 11.7µM, Pf growth 48h 10.4µM
Cc1ccc2oc(=O)c3cc(C(=O)NCCCN4CCN(C)CC4)sc3c2c1	HCV inh inconclusive (no result: VACV Venus inh, Vaccinia mCherry)
Cc1cc(/C=N/NC(=O)c2ccccn2)c(C)n1-c1cccc([N+](=O)[O-])c1	HCV inh inconclusive, Pf growth 96h 4.65µM (no result: NS1 inh)
Cc1nn(-c2cccc(Cl)c2)c(Cl)c1/C=N/NC(=O)c1cccs1	Pf growth 96h inconclusive, Pf growth 48h 10µM
Cc1[nH]c2ccc(Br)cc2c(=S)c1C/C=C/Cl	Pf growth 96h 8.28µM, Pf growth 48h inconclusive (no result: VACV Venus inh, Vaccinia mCherry)
Cc1nnc(SCCn2c(N3CCN(C)CC3)nc3c2c(=O)[nH]c(=O)n3C)s1	none (no result: VACV Venus inh, Vaccinia mCherry, Pf growth 48h)
CCOc1ccc(NC(=O)c2cnc3ccccn3c2=O)cc1	none (no result: NS1 inh, HCV inh, Pf growth 96h, Pf growth 48h)
Cc1oc(-c2ccc(Cl)cc2)cc1-c1nn2c(-c3ccoc3C)nnc2s1	NS1 inh 10µM, Pf growth 96h inconclusive, Pf growth 48h inconclusive
COc1ccc2c(c1)nc1n2CN(CC2CCCO2)CN1Cc1ccccc1 (stereo not drawn)	Pf growth 96h 12µM, Pf growth 48h 9.3µM (no result: VACV Venus inh, Vaccinia mCherry, HCV inh)
CCCNC(=O)c1c[nH]c2ccc(S(=O)(=O)N(C)c3ccc(OCC)cc3)cc2c1=O	HCV inh 22µM, Pf growth 48h 12µM (no result: Vaccinia mCherry)
COc1ccc(NC(=O)c2nn(C)cc2[N+](=O)[O-])cc1	none (no result: VACV Venus inh, Vaccinia mCherry)
C=CCNC(=O)c1ccccc1S(=O)c1ccccc1C#N (stereo not drawn)	none
CCOC(=O)C(Oc1ccc2c(-c3ccccc3)cc(=O)oc2c1C)c1ccccc1 (stereo not drawn)	HCV inh inconclusive, Pf growth 96h inconclusive, Pf growth 48h 12µM
CCN(CC)CCn1c(=N)n(CC(O)COc2ccccc2)c2ccccc21 (stereo not drawn)	HCV inh inconclusive, Pf growth 96h 2.3µM, Pf growth 48h 3.3µM
C#CCOCCOCCOCCNc1nc(N2CCN(C(=O)[C@H]([C@@H](C)CC)n3cc(CCC(=O)O)nn3)CC2)nc(N2CCN(C(=O)[C@H](CCCCN)n3cc(CCCC)nn3)CC2)n1	none (no result: NS1 inh, Pf growth 96h, Pf growth 48h)
OCCSc1ccc2nnc(-c3ccccc3)n2n1	none (no result: NS1 inh, HCV inh, Pf growth 96h, Pf growth 48h)
COc1ccc(OC)c(N2Cc3cc(C)c(C)cc3C2)c1	HCV inh 22µM, Pf growth 48h 2.9µM (no result: Pf growth 96h)
CCCCn1c(N2CCC(Cc3ccccc3)CC2)nc2c1c(=O)[nH]c(=O)n2C	VACV Venus inh inconclusive, HCV inh 35.5µM, Pf growth 96h inconclusive, Pf growth 48h 9.28µM (no result: Vaccinia mCherry)
N=c1c(C(=O)NCCN2CCOCC2)cc2c(=O)n3ccccc3nc2n1CCc1ccccc1	HCV inh inconclusive, Pf growth 96h 3.3µM, Pf growth 48h 3.3µM
N=c1c2c3c(sc2ncn1Cc1ccccc1)CCCC3	Pf growth 48h inconclusive
CCN(C[C@H]1N[C@@](Cc2ccccc2)(C(=O)OC)[C@H]2C(=O)N(Cc3ccccc3)C(=O)[C@@H]12)S(=O)(=O)c1ccc(C)cc1	HCV inh 7.1µM (no result: NS1 inh, Pf growth 96h, Pf growth 48h)
COc1cccc(C(=O)NC2=NC(c3ccccc3F)CC(=O)N2)c1 (stereo not drawn)	none (no result: NS1 inh, HCV inh, Pf growth 96h, Pf growth 48h)
CN(C)S(=O)(=O)c1cccc(C(=O)Nc2cc3c(cc2C(=O)O)OCCCO3)c1	none (no result: VACV Venus inh, Vaccinia mCherry)
C#CCOCCOCCOCCNc1nc(N2CCN(C(=O)CCCCCCCCCCNC(=O)[C@@H](CCC(=O)O)n3cc(CCCCCN)nn3)CC2)nc(N2CCN(C(=O)CCCCCCCCCCNC(=O)[C@H]([C@@H](C)CC)n3cc(CCCCCN)nn3)CC2)n1	VACV Venus inh inconclusive, HCV inh inconclusive, Pf growth 96h 1.5µM, Pf growth 48h 2.1µM (no result: NS1 inh)
COC(=O)CNC(=O)CNC(=O)c1nn(-c2ccc(OC)c(OC)c2)c(=O)c2ccccc12	none (no result: VACV Venus inh, Vaccinia mCherry)
Cc1sc2nc(CN3CCCC3)nc(NCc3ccncc3)c2c1C	Pf growth 96h inconclusive, Pf growth 48h inconclusive (no result: NS1 inh)
O=C(NCc1cccs1)c1cc(S(=O)(=O)N2CCOCC2)ccc1N1CCCC1	Pf growth 48h inconclusive (no result: NS1 inh)

High-throughput results (PubChem)
